Source: PubChem BioAssay AID1851 (National Center for Advancing Translational Sciences (NCATS), 2009)
“And” between values parts separate entries of the source, which are not always exact repeats. Equal values may be shown once. The campaign covered roughly 16,000 compounds. About 2,600 (16%) were called active. Not shown: some 20% with an inconclusive outcome. Calls come from the whole dose curve; as a rule, active = well fitted curve in the direction sought with a large enough effect; inconclusive = small, poorly fitted or top-dose-only effect, or effect the other way; inactive = no such curve, though single readings can be large or run the other way. The list is a sample of the results.

molecular target: Cytochrome P450 2D6 (Homo sapiens) (UniProt P10635); assay: Cytochrome panel assay with activity outcomes; conditions: recombinant CYP, pro-luciferin dealkylation, luminescence, p450-cyp2d6; series mostly up to 57.1 µM
Sequence (P10635 whole entry, looked up): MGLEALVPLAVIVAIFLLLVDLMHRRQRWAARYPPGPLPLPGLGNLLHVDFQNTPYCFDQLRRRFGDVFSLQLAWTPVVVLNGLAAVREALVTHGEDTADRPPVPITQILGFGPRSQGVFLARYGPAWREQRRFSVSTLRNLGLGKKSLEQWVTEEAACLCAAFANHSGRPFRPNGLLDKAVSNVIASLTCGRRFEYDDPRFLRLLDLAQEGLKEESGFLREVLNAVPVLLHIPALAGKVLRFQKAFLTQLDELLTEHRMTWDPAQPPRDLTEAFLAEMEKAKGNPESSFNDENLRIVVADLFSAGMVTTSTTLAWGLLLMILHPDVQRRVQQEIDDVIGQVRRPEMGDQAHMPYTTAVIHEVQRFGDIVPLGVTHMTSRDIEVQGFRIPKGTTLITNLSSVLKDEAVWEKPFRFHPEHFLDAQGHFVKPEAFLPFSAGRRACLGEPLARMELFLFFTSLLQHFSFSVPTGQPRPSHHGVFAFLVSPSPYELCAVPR
% is set by controls: 0 for no effect and ±100 for the full control effect.

activity, negative = inhibition, inactive:
Nc1c(S(=O)(=O)O)cc(Nc2cccc(S(N)(=O)=O)c2)c2c1C(=O)c1ccccc1C2=O -9.77% [at 11.4 µM], CC1(C)S[C@@H]2[C@H](NC(=O)[C@@H](N)c3ccccc3)C(=O)N2[C@H]1C(=O)O[C@H]1OC(=O)c2ccccc21 0.075% [at 25.6 µM], C=CC[C@@H]1C=C[C@H](O/N=C\[C@@H](C)[C@H](OCc2ccccc2)C(C)C)[C@H](CO)O1 -3.33% [at 11.4 µM], c1ccc(CCNc2ccccn2)nc1 -8.12% [at 11.4 µM], C/C(CCC(=O)OC[C@@H]1O[C@H](C#Cc2ccccc2)C=C[C@@H]1Oc1ccc(C)cc1)=N/OC[C@@H](O)COCc1ccco1 5.64% [at 11.4 µM], O=C1C[C@@H](O)[C@@H](O)[C@H]2[C@@H]3C(=O)N(C[C@@H]4CCCO4)C(=O)[C@@H]3CC[C@H]12 4.56% [at 11.4 µM] and 6.17% [at 11.4 µM], Cc1cc2nc3[nH]c4c(Cl)cc(Cl)cc4c3nc2cc1C 4.24% [at 11.4 µM], Cc1c(C)c2c(c(C)c1O)CC[C@@](C)(CCC[C@@H](C)CCC[C@@H](C)CCCC(C)C)O2 14.1% [at 25.6 µM], O=C1NC(=O)[C@@](Cc2ccccc2)(c2cccnc2)N1 1.34% [at 11.4 µM]

AC50, inactive:
CC(C)c1ccc(-c2nnn(CCC(=O)O)n2)cc1, O=c1cnc2cnc(Oc3ccccc3)nc2n1C1CC1, O=C(Cc1ccc(Cl)cc1)NNC(=O)Nc1cccc2ccccc12, O=C(Nc1ccccc1)N1CCCC2(CCN(C(=O)c3ccco3)CC2)C1, Cc1cc(NC(=O)CSc2ccc3nnc(-c4ccc(F)cc4)n3n2)no1, O=C(CCN1C(=O)c2ccccc2C1=O)Oc1ccc2ccccc2c1, COc1ccc(Oc2ncc3nc(CCc4ccccc4)c(=O)n(C4CC4)c3n2)cc1, COc1ccccc1CCn1c(=O)c(-c2cc(F)cc(F)c2)nc2cncnc21, CN1CCCN(C2C3CC4CC(C3)CC2C4)CC1 (stereo unspecified), COc1ccc(-n2c(=O)c(C)nc3cnc(Oc4ccccc4)nc32)cc1, N#C/C(=C\c1cc([N+](=O)[O-])c(N2CCCCC2)cc1N1CCCCC1)c1nn(-c2ccccc2)c(N)c1C#N, N[C@H](CCCC(=O)O)C(=O)O, O=C(O)/C(=C/c1c(C(=O)O)[nH]c2cc(Cl)cc(Cl)c12)c1ccccc1, O=C1Nc2ccccc2Nc2ncccc21, CCOc1cc(/C=C2/C(=N)N3C=CSC3=NC2=O)ccc1OCCCOc1ccccc1C, COc1ccc(N2CCN(Cc3nc4c(c(=O)[nH]c(=O)n4C)n3CCCc3ccccc3)CC2)cc1, COc1ccc(-c2cc(C(F)(F)F)n3nc(C(=O)N4CCCCC4)cc3n2)cc1, CC1CCCC(NC(=O)c2n[nH]c(=O)c3ccccc23)C1C (stereo unspecified), O=C(NCC1CCCO1)/C(=C\c1ccco1)NC(=O)c1ccccc1 (stereo unspecified), O=C(C1CCN(S(=O)(=O)c2cccc3cccnc23)CC1)N1CCN(c2ccccn2)CC1, CN(C)C(N)=NCCC[C@H](N)C(=O)O, O=c1c(C=Nc2cccc(C(F)(F)F)c2)c[nH]n1-c1cccc(Cl)n1, Cn1nnnc1SCc1ccc(C(=O)Nc2ccc(Br)cc2)cc1, COCCn1c(=O)c(-c2cc(F)cc(F)c2)nc2cnc(N3CCNCC3)nc21, O=C(Nc1ccccc1)N1CCCC(c2nc(-c3ccc(F)cc3)no2)C1 (stereo unspecified), Cn1c(C(=O)N2COCC2(C)C)cc2c(=O)n3ccccc3nc21, O=C1CCCCC(=O)c2ccccc2N1, C[N+](C)(C)CC(=O)O, C/C(CC(=O)NCc1ccco1)=N\NC(=O)Cc1cccc2ccccc12, Cc1ccc(-c2nnc(N(C)C(=O)c3cccnc3)s2)cc1, COc1cc(CC(=O)OC2CCOC2=O)cc(OC)c1OC (stereo unspecified), O=C(NC1CCCC1)c1cnn2c(C(F)(F)F)cc(-c3ccco3)nc12, CS(=O)(=O)N1CCC2(CC1)CN(c1ccncc1)C2, COc1ncc2nc(-c3cc(F)cc(F)c3)c(=O)n(-c3ccccc3)c2n1, C[C@@H](C(=O)O)[C@H]1C[C@]1(C)[C@H](NC(=O)OCc1ccccc1)c1ccccc1, Clc1ccccc1-c1nc(N/N=C/c2cccnc2)c2ccccc2n1, Cc1cc(N2CCN(c3nc4ccccc4s3)CC2)n2ncnc2n1, CC/C(O)=C(\C#N)c1nnc2n1CCCCC2, O=C(O)CCCCCNC(=O)c1ccccc1Br, CC[C@H](NC(=O)c1c(C)c(-c2ccccc2)nc2ccccc12)c1ccccc1, O=S(=O)(c1ccccc1)N1CCC2(CC1)CN(c1ncccn1)C2, CC(=O)NN1C(=O)/C(=C\c2ccc(C)cc2)SC1=S, Cc1ccc(C(=O)COC(=O)CNC(=O)Cc2ccccc2)cc1[N+](=O)[O-], Cc1ccc2cn[nH]c2c1NC(=S)NC(=O)c1ccccc1, COc1ccc2c(c1[N+](=O)[O-])CCC/C2=N/OC(=O)c1ccccc1SC, CC(C)(C)NC[C@H](O)c1cc(O)cc(O)c1, Cc1cc(C)n(C(=O)c2cc3ccccc3c(=O)o2)n1, CN1CC[C@@]2(CCCN(C(=O)c3cc(C(F)(F)F)cc(C(F)(F)F)c3)C2)C1, N[C@H](CCC(=O)N[C@H](CSN=O)C(=O)NCC(=O)O)C(=O)O, O=C(O)CN(CCN(CC(=O)O)CC(=O)O)CCN(CC(=O)O)CC(=O)O, O=C1NC(c2ccc(Br)cc2)Nc2sc3c(c21)CCC3 (stereo unspecified), Cc1ccc(OCC(O)CNC(=O)c2ccccc2C(=O)O)cc1 (stereo unspecified), O=C(c1cc(C(F)(F)F)cc(C(F)(F)F)c1)N1CCC2(CCN(Cc3ccccc3)CC2)CC1, COc1cccc(Nc2ncc3nc(-c4cccs4)c(=O)n(CCC#N)c3n2)c1, Cc1ccc2c(c1)/C(=N/OC(=O)c1ccc(F)cc1)CCS2, Cc1cc(C)cc(NC(=O)C/C(N)=N/O)c1, O=C(/C=C/c1ccc(Cl)cc1)NCCN1CCOCC1, CCCCSc1nnc(-c2cc3c(C(F)(F)F)nn(C)c3s2)n1C, COCc1cc(=O)[nH]c2cc(NC(=O)C(F)(F)F)c(C)cc12, CCOC(=O)C1=C(O)/C(=C\c2ccc(OC)c(OC)c2)N=C1C, O=C(COC(=O)c1cccc(S(=O)(=O)N2CCOCC2)c1)Nc1nc(-c2ccccc2Cl)cs1, O=C(/C=C/c1ccc2ccccc2c1)c1ccoc1, C[C@@H](N)C(=O)O, Cc1cc(C)cc(-n2c(O)c(C=NC3CCS(=O)(=O)C3)c3ccccc3c2=O)c1 (stereo unspecified), COc1ccccc1N1CCN(c2nc(-c3ccccc3)cc(C(F)(F)F)n2)CC1, COc1ccc(OC)c2[nH]c(=O)c(CCNC(=O)C3CCCCC3)cc12, COC(=O)NCC(c1cccnc1)N1CCN(c2ccccc2OC)CC1 (stereo unspecified), COc1ccccc1CC(=O)Nc1cc2oc3ccccc3c2cc1OC, CN(C)CCOC(=O)COc1ccc(Cl)cc1, O=C(N/N=C/c1ccc2c(c1)OCO2)/C(=C/c1ccc2c(c1)OCO2)NC(=O)c1ccccc1, CCOC(=O)C1CCN(C(=O)C2CCN(c3nc4ccc(OC)cc4s3)CC2)CC1, CC(=O)Nc1c2c3c(cccc3n(C)c1=O)C(=O)c1ccccc1-2

AC50, active:
C[n+]1cn(CC(O)COCc2ccccc2)c2ccccc21 (stereo unspecified) 1.12 µM, CCOC(=O)c1c(C)c(C(=O)N2CCCCCC2)c(C)n1C 11.2 µM, O=C1[C@@H]2C=CC=CC2=NC(=S)N1CCN1CCC(=C(c2ccc(F)cc2)c2ccc(F)cc2)CC1 12.6 µM, O=C(O)c1ccc2c3c1cccc3c(=O)n1c3ccccc3nc21 15.8 µM, O=S(=O)(Nc1ccc(Cc2ccncc2)cc1)c1ccc(Cl)c(Cl)c1 1 µM, CC(CC(=O)Nc1ccc(Cl)c([N+](=O)[O-])c1)c1ccccc1 (stereo unspecified) 0.447 µM, CC(=O)Nc1ccc(S(=O)(=O)N2CCC(N(C)CCC(C)C)CC2)cc1 8.91 µM, COc1ccccc1CN1CCC2(CC1)CCN(C(C)=O)CC2 5.01 µM, O=C(c1cccc(F)c1)N1CCC2(CC1)CN(Cc1ccccc1)C2 5.01 µM, CCCCCCCCC(=O)NCc1cc(OC)c(O)cc1I 7.94 µM, Cn1cccc1C(=O)N1CCC2(CC1)CN(C(c1ccccc1)c1ccccc1)C2 3.16 µM, CCNc1ncc2nc(-c3cc(F)cc(F)c3)c(=O)n(-c3ccccc3)c2n1 0.1 µM, CCC1Oc2ccccc2N(CC(=O)NCCCN2CCCCC2C)C1=O (stereo unspecified) 3.16 µM, CCOC(=O)CNc1c(-c2ccccc2)nc2ccc(Cl)cn12 7.94 µM, COc1cc2c(cc1OC)/C(=C/C(=O)N1CCOCC1)NC(C)(C)C2 2.82 µM, CC(C)(O)C#Cc1ccc(C(=O)NCc2cccs2)s1 22.4 µM, CCOC(=O)c1cccc(NC(=O)COc2ccc([N+](=O)[O-])cc2)c1 1.41 µM, N=c1sccn1CC(=O)Nc1cccc(Oc2ccccc2)c1 1 µM, c1ccc(C[n+]2cccc(-c3cc4ccccc4[nH]3)c2)cc1 1.26 µM, Fc1ccccc1OCCCCCCN1CCCC1 14.1 µM
